Measured values published in PubChem BioAssay AID493012 (Sanford-Burnham Center for Chemical Genomics, 2011).
About 930 (0.28%) of roughly 330,000 compounds were called active. The sample as a whole holds a higher share of actives than the screen did. Unmarked numbers belong to inactive results.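 How the source made its calls: active means inhibition of at least 40% at 20 µM, with no more than 30% in the related APOBEC3A deaminase screen; inactive means the rest.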

These compounds were tested against DNA dC->dU-editing enzyme APOBEC-3G (Homo sapiens) (UniProt Q9HC16) (assay: APOBEC3G DNA deaminase inhibitors, primary screen, biochemical, fluorescence, single-stranded DNA substrate, uHTS (AID 493012;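 further: plate controls were DMSO wells with A3G for no effect and wells lacking A3G enzyme for full effect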)). Conditions: recombinant A3G, ssDNA deamination FAM/TAMRA fluorescence; at 20 µM; hits give high values.
DNA dC->dU-editing enzyme APOBEC-3G (Homo sapiens), sequence (Q9HC16 whole entry, looked up): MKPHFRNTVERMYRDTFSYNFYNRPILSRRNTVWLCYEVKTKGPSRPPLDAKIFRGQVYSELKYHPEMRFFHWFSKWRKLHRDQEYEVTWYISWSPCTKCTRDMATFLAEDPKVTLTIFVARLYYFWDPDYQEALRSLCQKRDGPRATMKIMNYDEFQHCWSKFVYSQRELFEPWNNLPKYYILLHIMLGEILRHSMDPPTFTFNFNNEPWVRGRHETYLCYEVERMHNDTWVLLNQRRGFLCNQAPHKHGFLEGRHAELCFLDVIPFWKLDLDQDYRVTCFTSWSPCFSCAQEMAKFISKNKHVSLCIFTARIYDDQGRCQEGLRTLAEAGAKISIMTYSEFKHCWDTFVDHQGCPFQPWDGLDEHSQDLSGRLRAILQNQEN

| SMILES | inhibition |
| --- | --- |
| O=c1c2ccccc2oc2nc(C3CCCCC3)n(Cc3ccco3)c(=O)c12 | -6.57% |
| CC1(C)CC(=O)C2=C(C1)N=C1SCCC(=O)N1C2c1ccc(C(F)(F)F)cc1 (stereo not given) | -0.591% |
| CCCn1c(NC(=O)C23CC4CC(CC(O)(C4)C2)C3)nc2ccccc21 | -2.56% |
| CCC(C)(C)NC(=O)C1c2ccccc2Oc2ccccc21 | -0.78% |
| O=c1c2ccccc2nnn1CSc1nc2sc3c(c2c(=O)n1CC1CCCO1)CCC3 (stereo not given) | -0.082% |
| COC(=O)c1cccc(N(C(=O)c2ccco2)C(C(=O)NC2CCCC2)c2ccco2)c1 (stereo not given) | 0.606% |
| CCC(=O)Nc1ccc(C(=O)Nc2cc(C)on2)cc1 | 2.01% |
| Cc1ccc(OCc2n[nH]c(=S)n2-c2ccccc2)cc1 | 9.43% |
| Cc1ccc(-n2c(-c3ccc(Cl)cc3)n[nH]c2=S)cc1 | 11.5% |
| Cc1ccc(NC(=O)c2sc3nc(N)c(C#N)cc3c2N)cc1 | 53.5% (active) |
| Cc1sc(NC(=O)c2ccc3ncsc3c2)c(C(N)=O)c1C | -14.1% |
| COc1ccc(N2C(=O)CC(SC(C)C)C2=O)cc1 (stereo not given) | -8.49% |
| O=S(=O)(N/N=C\c1cccn1-c1ccccc1)c1ccc2ccccc2c1 | -6.33% |
| COc1ccc(C2(C)ON(c3ccccc3C(F)(F)F)C2=O)cc1 (stereo not given) | -6.81% |
| O=C(NC(=S)Nc1ccc2oc(=O)ccc2c1)c1ccc(-c2cccc(Cl)c2Cl)o1 | -0.008% |
| COc1ccc2c(c1)C(=O)Nc1cc(Cl)ccc1N2 | -7.65% |
| Cc1cc(C)c2c(-c3ccc(F)cc3)c(C#N)c(=O)n(C)c2n1 | 53.9% (active) |
| O=C1CC(N2CCN(c3ccc(F)cc3)CC2)C(=O)N1c1ccccc1 (stereo not given) | -7.4% |
| O=C(NCC1CCCCC1)c1cc(S(=O)(=O)N2CCCCC2)ccc1N1CCOCC1 | -1.87% |
| CCc1ccc2nc3sc(C(=O)Nc4nnc(CC)s4)c(N)c3cc2c1 | -0.825% |

| SMILES | inhibition |
| --- | --- |
| COc1ccc(C(=O)CC(=O)C(=O)Nc2cc([N+](=O)[O-])ccc2OC)cc1 | -6.63% |
| CCNC(=O)CC1C(=O)N(c2ccc(F)cc2)C(=O)N1CCc1sccc1C (stereo not given) | -6.98% |
| COCCN1C(=O)C(=O)/C(=C(/O)c2ccc(S(=O)(=O)N3CCOCC3)cc2)C1c1ccc(O)c(OC)c1 (stereo not given) | -1.29% |
| COc1cc(C(=O)Nc2ncccc2C)ccc1OCC(=O)N1CCOCC1 | -6.99% |
| CCOc1ccc(NC(=O)c2ccc(NC(=O)COC(=O)c3ccc(NC(=O)CC#N)cc3)cc2)cc1 | 66.2% (active) |
| COC(=O)c1cccc(-n2[nH]nnc2=S)c1 | 59% (active) |
| CC(C)(C)C(=O)c1cnc(Nc2ccccc2)s1 | 17.8% |
| CC(=O)Nc1ccc(S(=O)(=O)NCCC(=O)N2CCN(c3ccccc3Cl)CC2)cc1 | -2.43% |
| Cn1c(N)cc(-c2ccc(F)cc2)c(C#N)c1=O | -8.38% |
| O=c1[nH]c(CN2CCN(S(=O)(=O)c3ccc4c(c3)OCCO4)CC2)nc2sc3c(c12)CCCC3 | -9.39% |
| COc1cccc(NC(=O)N2CCCC2C(=O)NC2CCCCC2)c1 (stereo not given) | -7.25% |
| Cc1ccc(S(=O)(=O)N2CCN(S(=O)(=O)N3CCOCC3)CC2)cc1 | -5.83% |
| O=C(CN1CCCCC1)Nc1ccccc1C(=O)NC1CC1 | -5.07% |
| O=C(Cc1ccccc1)NNC1CC(=O)N(c2ccc(Br)cc2)C1=O (stereo not given) | 4.82% |
| COc1ccc(CCNC(=O)CS(=O)(=O)Cc2nc(-c3ccc(C)cc3)oc2C)cc1OC | -6.41% |
| CCOc1ccc(NC(=O)Nc2cc(C)on2)cc1 | 65.3% (active) |
| CCn1c(CSCc2c(Cl)cccc2Cl)n[nH]c1=S | 11.9% |
| CCOc1ccc(C(=O)Nc2ccc(S(=O)(=O)Nc3cc(C)on3)cc2)cc1 | -9.24% |
| COc1ccc(Cc2n[nH]c(=S)n2NC(=O)Nc2ccc(C)cc2)cc1 | 26.9% |
| COC(=O)c1c(C)[nH]c(C)c1-c1ccc([N+](=O)[O-])cc1 | -8.28% |

| SMILES | inhibition |
| --- | --- |
| S=c1[nH]nc2c3c4c(sc3ncn12)CCCC4 | 50.1% (active) |
| O=c1[nH]c2ccccc2n2c(-c3ccccc3)nnc12 | 83.4% (active) |
| CNS(=O)(=O)c1ccc(NC(=O)Nc2ccc3c(c2)OCO3)cc1 | -9.95% |
| FC(F)(F)C1CCCN(c2nsc3ccccc23)C1 (stereo not given) | 72.5% (active) |
| COCCn1c(CN2CCC(Cc3ccccc3)CC2)nc2c1c(=O)n(C)c(=O)n2C | -4.86% |
| COc1ccc(C2=NO[C@@H]3C(=O)N(Cc4ccccc4)C(=O)[C@H]23)cc1OC | -9.52% |
| Cc1cccc(NC(=O)C2CCCN(C(=O)Nc3ccc(F)cc3)C2)c1C (stereo not given) | -9.22% |
| CCOc1cc(C(=S)N2CCOCC2)ccc1OS(=O)(=O)c1ccc(Br)cc1 | -3.84% |
| COc1cccc(NCCC(=O)c2cccc([N+](=O)[O-])c2)c1 | 1.63% |
| CCOC(=O)C1=C(C)Nc2sc(C(=O)c3ccc(Br)cc3)c(N)c2C1c1ccc(C(=O)OC)cc1 (stereo not given) | -6.26% |
| COc1cc(C(=S)N2CCOCC2)ccc1O | -1.79% |
| COc1ccc(N2C(=O)CC(Sc3n[nH]c(-c4ccc(C)cc4)n3)C2=O)cc1 (stereo not given) | 41.5% (active) |
| Cc1noc(C)c1CSc1nc2cc(S(=O)(=O)N3CCOCC3)ccc2o1 | 45.8% (active) |
| CCN(CC)C(=O)CSC(Nc1cccc(F)c1)=C(C#N)C#N | -2.9% |
| Cc1nc2scc(-c3cccs3)c2c(=O)n1N | 42.5% (active) |
| Cc1ccccc1-n1cc(CNC(=O)C2CCC(=O)N(C3CC3)C2)cn1 (stereo not given) | -4.71% |
| Nc1ccccc1SC(C[N+](=O)[O-])c1ccccc1 (stereo not given) | 75.7% (active) |
| COc1ccc(CNC(=O)C(=O)N2CCC3(CC2)OCCN3S(=O)(=O)c2ccc(C)cc2)cc1 | -5.73% |
| S=c1[nH]nc(-c2cccs2)n1/N=C/c1cccs1 | 27.3% |
| O=C(Cc1ccc(Br)cc1)NCCc1ccccc1 | -5.45% |
